Reference: PubChem BioAssay (NCATS)
Results filed as inconclusive are left out. Unmarked numbers belong to inactive results. The source made the active and inactive calls. The call rests on the fitted dose curve; in most records, active means well fitted cell-killing curve with a large enough effect; inconclusive means small, poorly fitted or top-dose-only effect, or effect the other way; inactive means no such curve, though single readings can be large or run the other way.

Assay: Cell Viability - LYMP2-005 (AID 967)
Conditions: LYMP2-005 lymphoblastoid cell viability; series mostly up to 92.2 µM; activity change, negative = viability loss: at the top concentration
From the text: NIH Chemical Genomics Center [NCGC]
NIH Molecular Libraries Screening Centers Network [MLSCN]
National Institutes of Environmental Health Sciences [NIEHS]
National Toxicology Program [NTP]
We have developed a 1536-well cell-based assay for quantitative high throughput screening (qHTS) against a number of cell lines to determine in vitro cytotoxicity of small molecules. This particular assay uses a human lymphoblastoid cell line (LYMP2-005) purchased from Coriell Institute for Medical Research.
NCGC Assay Protocol Summary:
The CellTiter-Glo luminescent cell viability assay (Promega) is a homogeneous method to measure the number of viable cells in culture. The end point readout of this assay is based on quantitation of intracellular ATP, an indicator of metabolic activity, using the luciferase reaction. Luciferase catalyzes the oxidation of beetle Luciferin to oxyluciferin and light in the presence of ATP. The luminescent signal is proportional to amount of ATP present.
Using the CellTiter-Glo luminescent cell viability assay, the amount of cellular ATP was measured in the lymphoblastoid cell line with complete culture medium following compound treatment for 24 hours. The assay was performed in opaque white Kalypsys 1536-well plates. In the screen, tetraoctylammonium bromide was used as positive control. Library compounds were measured for their ability to cause acute toxicity in the cell line, as reflected by a decrease in intracellular ATP levels, in a concentration-dependent manner. […] AC50 values were determined from concentration-response data modeled with the standard Hill equation.
qHTS protocol for CellTiter Glo lymphoblastoid cellular assay
[Step] [Parameter] [Value] [Description]
1. Reagent; 5 uL; 2500 lymphoblastoid cells/well
2. Time; 5 hr; 37 C incubation
4. Controls; 23 nL; Tetraoctylammonium bromide 6.4pM to 92 uM
5. Time; 24 hr; 37 C incubation
6. Reagent; 5 uL; CellTiter Glo reagent
7. Time; 30 min; Room Temperature
8. Detection; Luminescence; Viewlux plate reader
Keywords: cell viability, cytotoxicity, lymphoblastoid cell line, luminescence, NTPHTS, NTPHTS_NCGC, NIEHS, DSSTox, MLSMR, MLSCN, NIH Roadmap, qHTS, NCGC
Potency means the concentration at half of the fitted maximal effect.

| SMILES | activity change, negative = viability loss [%] | Potency |
| --- | --- | --- |
| CC1(C)S[C@@H]2[C@H](NC(=O)[C@H](N)c3ccccc3)C(=O)N2[C@H]1C(=O)O | -1.11 | – |
| COc1cc(CNC(=O)CCCC/C=C/C(C)C)ccc1O | -15.4 | – |
| N=C1N=C(N)c2cc3ccccc3cc21 | – | 39.8 µM (active) |
| CCCOC(=O)c1ccc(O)cc1 | – | inactive |
| CN1CCC[C@H]1c1cccnc1 | -5.4 | – |
| O=C(O)c1cc(O)c(O)c(O)c1 | -5.08 | – |
| O=C(O)/C=C\C(=O)O | -18.5 | – |
| O=C1CN(/N=C/c2ccc([N+](=O)[O-])o2)C(=O)N1 | -21.6 | – |
| CN(C)CCC(c1ccc(Cl)cc1)c1ccccn1 (stereo not given) | -6.52 | – |
| S=c1[nH]c2ccccc2s1 | -23.4 | – |
| CN(C)c1ccc(C(=C2C=CC(=[N+](C)C)C=C2)c2ccccc2)cc1 | – | 0.501 µM (active) |
| CC(C)NCC(O)COc1cccc2ccccc12 (stereo not given) | -15.7 | – |
| Nc1ccc(O)c([N+](=O)[O-])c1 | 3.17 | – |
| O=c1cc(-c2ccccc2)oc2ccccc12 | 8.06 | – |
| NCCO | -33.3 | – |
| CCCCCCCCCCCCCCCCCC(=O)O | 16.6 | – |
| CN(C)c1ccc(N=NS(=O)(=O)O)cc1 | -22.1 | – |
| Nc1ccc(O)c(C(=O)O)c1 | 8.46 | – |
| c1ccc2sc(SSc3nc4ccccc4s3)nc2c1 | 9.32 | – |
| Nc1ccc([N+](=O)[O-])cc1O | -7.01 | – |
